# Reference: article PMC4336329 (PLoS ONE, 2015)
# The campaign covered roughly 310,000 compounds. About 14,000 (4.5%) showed an effect of 50% or more. The effect is printed as a negative number. The sample holds strong results, similar compounds and a random draw of the others, so the mix is not that of the screen.
# Molecular target: human ether-à-go-go-related gene (hERG) potassium channel (human, UniProt Q12809)
# Assay: primary screen, population patch clamp on CHO cells stably expressing hERG; higher = less effect of the substance
# 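Note: peak tail current of the secondary pulse compared with the same well before compound.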
# human ether-à-go-go-related gene (hERG) potassium channel, sequence (Q12809 whole entry, looked up): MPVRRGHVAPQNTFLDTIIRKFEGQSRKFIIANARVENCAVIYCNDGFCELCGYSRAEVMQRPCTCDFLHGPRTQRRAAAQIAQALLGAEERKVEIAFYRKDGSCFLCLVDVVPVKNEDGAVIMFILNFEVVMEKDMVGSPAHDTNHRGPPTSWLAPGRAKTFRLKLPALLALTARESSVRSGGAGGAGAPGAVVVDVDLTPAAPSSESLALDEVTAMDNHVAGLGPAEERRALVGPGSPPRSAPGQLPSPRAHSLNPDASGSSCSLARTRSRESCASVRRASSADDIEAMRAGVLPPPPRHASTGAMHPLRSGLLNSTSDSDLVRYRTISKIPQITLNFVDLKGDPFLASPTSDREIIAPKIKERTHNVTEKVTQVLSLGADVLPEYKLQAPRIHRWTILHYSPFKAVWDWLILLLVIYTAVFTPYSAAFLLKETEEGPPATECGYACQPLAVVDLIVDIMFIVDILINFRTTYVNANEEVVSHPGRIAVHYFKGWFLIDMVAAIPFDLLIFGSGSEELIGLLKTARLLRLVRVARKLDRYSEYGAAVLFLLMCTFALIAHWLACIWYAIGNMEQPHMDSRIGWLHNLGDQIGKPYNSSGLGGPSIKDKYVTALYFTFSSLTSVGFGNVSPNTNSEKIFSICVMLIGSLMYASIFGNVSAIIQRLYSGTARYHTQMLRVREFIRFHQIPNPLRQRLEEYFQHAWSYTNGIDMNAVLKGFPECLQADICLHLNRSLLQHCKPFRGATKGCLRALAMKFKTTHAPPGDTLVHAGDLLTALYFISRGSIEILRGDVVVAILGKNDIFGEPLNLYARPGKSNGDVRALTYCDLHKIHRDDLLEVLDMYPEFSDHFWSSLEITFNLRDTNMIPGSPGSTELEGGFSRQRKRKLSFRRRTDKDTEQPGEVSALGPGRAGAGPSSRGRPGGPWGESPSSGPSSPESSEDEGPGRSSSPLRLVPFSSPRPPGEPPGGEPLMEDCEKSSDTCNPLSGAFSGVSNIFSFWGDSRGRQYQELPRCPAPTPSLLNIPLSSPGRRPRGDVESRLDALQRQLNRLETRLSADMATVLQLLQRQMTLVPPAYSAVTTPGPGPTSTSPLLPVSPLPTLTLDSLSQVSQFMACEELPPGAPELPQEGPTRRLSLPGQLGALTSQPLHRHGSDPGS
row,SMILES,"hERG current change (%, negative = inhibition) at 10uM [%]"
1,COc1ccc(S(=O)(=O)N2CCCOC2CNC(=O)C(=O)NC2CCCC2)cc1 (centres unmarked),4.51
2,Cc1cccc(C)c1-n1nnnc1S(=O)(=O)Cc1ccccc1Cl,-18.2
3,CN(c1ccccc1)S(=O)(=O)c1ccc(Cl)c(C(=O)NCCc2c[nH]c3ccccc23)c1,-15.8
4,COc1ccc(NC(=O)/C(C#N)=C\c2ccc(Br)o2)cc1,4.52
5,COC(=O)c1ccc(Cn2nc(C)c(Cl)c2C)o1,8.75
6,CC(C)(C)OC(=O)N1CCC(NC(=O)c2nc[nH]c2C(=O)NC2CCN(C(=O)OC(C)(C)C)CC2)CC1,-31.5
7,CN(C(=O)CCS(=O)(=O)c1ccc2c(c1)oc(=O)n2C)C1CCCCC1,3.68
8,O=S(=O)(c1cccc(Br)c1)N1CCN(c2ccnc3cc(Cl)ccc23)CC1,8.43
9,CN(C)C=O.O=C(OCC(=O)N1CCCc2ccccc21)C1CCN(S(=O)(=O)c2cccs2)CC1,-71.1
10,COc1cccc(NC(=O)NC2CCN(Cc3nnnn3Cc3ccc4c(c3)OCO4)CC2)c1,-23.3
11,CCOC(=O)Nc1ccc2c(c1)N(C(=O)N(C)C)c1ccccc1CC2,-6.99
12,O=C(NCC(=O)N(CCN1CCOCC1)C(C(=O)NC1CCCC1)c1cccnc1)c1cccs1 (centres unmarked),13.1
13,COc1ccc(C2c3ccc(O)cc3Oc3ncn(CCN4CCOCC4)c(=N)c32)cc1 (centres unmarked),-28.1
14,Cc1ccc(-n2c(CC#N)n[nH]c2=S)c(C)c1,3.3
15,C=CCSc1nc2ccccc2n2cnnc12,-18.5
16,O=[N+]([O-])c1ccc(S(=O)(=O)N2CCN(c3ccnc4cc(Cl)ccc34)CC2)cc1,-73.5
17,COc1ccc(C2=Nn3c(nnc3-c3ccco3)SC2)cc1OC,-54.1
18,CC12CCC(=O)N1C(C(=O)Nc1cccc3ccccc13)CS2 (centres unmarked),4.6
19,Brc1cccc(-c2nnc(SCc3ccon3)n2-c2ccccc2)c1,-48.9
20,OCC1(Cc2cccc(F)c2)CCN(Cc2cccc3nccnc23)CC1,-59.8
21,Nc1nccnc1C(=O)OCC(=O)c1ccc[nH]1,-0.119
22,Cc1ccccc1C1c2[nH]c3ccccc3c2CCN1CCCn1cccn1 (centres unmarked),-20.3
23,CC(C)COc1ccc(CNC(=S)Nc2ccccc2)cc1Cl,8.6
